Experimental data taken from article PMC5540273 (PLoS ONE, 2017).

Columns and labels:
Settings in all cases: concentration: 1 μM, replicates: in singlicate; n = 1
CDKL3 = system: CDKL3
CDKL5 = system: CDKL5
CHEK1 = system: CHEK1
CHEK2 = system: CHEK2
CIT = system: CIT
CLK1 = system: CLK1
CLK2 = system: CLK2
CLK3 = system: CLK3
CLK4 = system: CLK4
CSF1R-autoinhibited = system: CSF1R-autoinhibited
CSF1R = system: CSF1R
CSK = system: CSK
CSNK1A1L = system: CSNK1A1L
CSNK1A1 = system: CSNK1A1
CSNK1D = system: CSNK1D
CSNK1E = system: CSNK1E
CSNK1G1 = system: CSNK1G1
CSNK1G2 = system: CSNK1G2
CSNK1G3 = system: CSNK1G3
CSNK2A1 = system: CSNK2A1
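Further: KINOMEscan kinase panel screen.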

Compound | %Inh (CDKL3) | %Inh (CDKL5) | %Inh (CHEK1) | %Inh (CHEK2) | %Inh (CIT) | %Inh (CLK1) | %Inh (CLK2) | %Inh (CLK3) | %Inh (CLK4) | %Inh (CSF1R-autoinhibited) | %Inh (CSF1R) | %Inh (CSK) | %Inh (CSNK1A1L) | %Inh (CSNK1A1) | %Inh (CSNK1D) | %Inh (CSNK1E) | %Inh (CSNK1G1) | %Inh (CSNK1G2) | %Inh (CSNK1G3) | %Inh (CSNK2A1)
CCC(=O)c1c(-c2ccccc2)c2cc(Cl)ccc2c(=O)n1Cc1ccc(C(=O)O)cc1 | 0% | 0% | 0% | 0% | 0% | 0% | 0% | 0% | 0% | 0% | 2% | 0% | 1% | 0% | 0% | 0% | 0% | 0% | 0% | 0%
Cc1cccc(-c2nc(Nc3ccc4c(cnn4C)c3)c3ccccc3n2)n1 [GW876731] | 12% | 0% | 0% | 0% | 12% | 0% | 10% | 0% | 0% | 0% | 29% | 2% | 0% | 0% | 50% | 37% | 18% | 10% | 0% | 0%
Cc1nnc(-c2ccc(C)c(-c3ccc(C(=O)O)cc3)c2)o1 [GW608005] | 0% | 0% | 5% | 0% | 32% | 10% | 0% | 0% | 0% | 0% | 0% | 0% | 0% | 0% | 0% | 8% | 7% | 0% | 9% | 21%
Cl.NS(=O)(=O)c1cccc(Nc2cc(-c3ccc(F)cc3)n[nH]2)c1 [GW824645] | 1% | 0% | 0% | 0% | 2% | 0% | 0% | 0% | 0% | 0% | 9% | 0% | 0% | 3% | 0% | 19% | 3% | 0% | 0% | 0%
CN1C(=O)C(Nc2cc(Cl)c(O)c(Cl)c2)=C(c2ccc(Cl)cc2)C1=O [SB-404321] | 0% | 0% | 0% | 0% | 38% | 22% | 0% | 0% | 0% | 0% | 0% | 0% | 0% | 0% | 0% | 0% | 0% | 0% | 6% | 0%
COc1cc2nccc(Nc3cccc(Oc4ccccc4)c3)c2cc1OC.Cl [GW284543] | 0% | 0% | 0% | 0% | 0% | 21% | 0% | 0% | 0% | 32% | 0% | 11% | 12% | 0% | 0% | 5% | 0% | 0% | 26% | 0%
O=C1NC(=O)C(c2ccccc2)=C1Nc1cccc(O)c1 [SB-390534] | 0% | 0% | 0% | 16% | 0% | 40% | 21% | 19% | 10% | 0% | 10% | 0% | 8% | 19% | 0% | 16% | 0% | 0% | 8% | 0%
O=C(NCCNc1ccnc(Nc2ccc(F)cc2)n1)Nc1ccc2c(c1)OCO2 [GSK1379882] | 0% | 4% | 0% | 18% | 44% | 17% | 13% | 9% | 17% | 13% | 18% | 2% | 0% | 0% | 2% | 42% | 3% | 0% | 22% | 3%
CCn1c(-c2nonc2N)nc2ccccc21 [SB-693162/GW549034] | 3% | 25% | 0% | 0% | 31% | 0% | 0% | 0% | 0% | 8% | 0% | 5% | 0% | 6% | 7% | 0% | 0% | 0% | 0% | 21%
Cl.c1ccc(Cn2cnc3cc(Nc4ncnc5ccccc45)ccc32)cc1 [GW272142] | 0% | 0% | 0% | 0% | 0% | 27% | 0% | 72% | 20% | 0% | 4% | 64% | 11% | 0% | 16% | 42% | 1% | 1% | 27% | 0%
O=C(Nc1n[nH]c2nc(-c3ccccc3)c(Br)cc12)C1CC1 [SB-708998] | 0% | 0% | 15% | 0% | 19% | 17% | 0% | 0% | 21% | 0% | 0% | 0% | 0% | 6% | 0% | 0% | 10% | 2% | 15% | 6%
Nc1n[nH]c2nnc(-c3ccccc3)c(-c3ccccc3)c12 [GW554060] | 0% | 0% | 24% | 0% | 26% | 23% | 65% | 0% | 12% | 34% | 0% | 0% | 13% | 0% | 0% | 7% | 0% | 0% | 0% | 11%
COc1cc(Nc2ccnc3ccc(C(F)(F)F)cc23)cc(OC)c1OC [GW577382] | 8% | 0% | 0% | 0% | 11% | 25% | 0% | 0% | 14% | 14% | 8% | 3% | 19% | 36% | 21% | 9% | 3% | 0% | 27% | 10%
Nc1nc(N)c2nc(-c3ccccc3)[nH]c2n1 [SKF-12778] | 2% | 4% | 0% | 0% | 17% | 36% | 11% | 13% | 32% | 0% | 2% | 0% | 0% | 52% | 26% | 25% | 18% | 32% | 30% | 14%
COC(=O)c1c(-c2ccccc2)c2cc(Br)ccc2c(=O)n1Cc1ccc(S(C)(=O)=O)cc1 | 22% | 26% | 0% | 23% | 23% | 0% | 14% | 0% | 13% | 7% | 16% | 0% | 9% | 30% | 9% | 0% | 7% | 13% | 0% | 0%
